A selection: hits, their analogues and other compounds. The true share with any hit is near 1.8%.
MIN6 prolif: MIN6 beta-cell proliferation induction. MIN6 cells proliferation, ATPlite luminescence, 48 h; cells starved in 0.2% serum; 100% = growth in 10% serum. proliferation, % at 10 µM. hit rate 0.29% among 330,000. AID 2380;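 active = compounds whose signal lies at least 3.5 SD above the mean of all wells on their plate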
A3G deaminase: blocks human APOBEC3G single-stranded DNA deamination | Q9HC16 | recombinant A3G, ssDNA deamination FAM/TAMRA fluorescence | inhibition, % at 20 µM | hit rate 0.28% among 330,000;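 active = inhibition of at least 40% at 20 µM, with no more than 30% in the related APOBEC3A deaminase screen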
Target sequence (Q9HC16 whole entry, looked up): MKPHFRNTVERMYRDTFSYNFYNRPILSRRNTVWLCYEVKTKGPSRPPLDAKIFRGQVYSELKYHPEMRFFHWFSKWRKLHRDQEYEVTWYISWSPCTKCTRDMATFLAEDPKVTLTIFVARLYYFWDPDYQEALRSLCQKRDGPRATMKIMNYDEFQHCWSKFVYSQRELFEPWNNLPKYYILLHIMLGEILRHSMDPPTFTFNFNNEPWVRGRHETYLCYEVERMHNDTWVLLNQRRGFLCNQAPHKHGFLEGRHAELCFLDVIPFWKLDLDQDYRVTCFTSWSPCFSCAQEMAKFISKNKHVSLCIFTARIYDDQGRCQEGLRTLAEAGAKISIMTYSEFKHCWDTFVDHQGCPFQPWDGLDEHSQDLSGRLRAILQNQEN
NRP1-CendR mod: modulators of CendR peptide binding to human neuropilin-1; hit rate 0.85% among 360,000; inhibition, % at 25 µM; O14786; FAM-RPARPAR peptide binding to NRP-1, fluorescence polarization;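 active = inhibition or corrected inhibition above about 18%, plus a signal ratio from 0.5 to 1.5, limit read from the data, passing the limit was not always enough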
APOBEC3A inh: human APOBEC3A DNA deaminase inhibition; P31941; recombinant A3A, FAM/TAMRA ssDNA deamination fluorescence; inhibition, % at 20 µM; hit rate 0.41% among 330,000;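 active = at least 40% inhibition at 20 µM here, with at most 30% in a related deaminase screen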
Target sequence (P31941 whole entry, looked up): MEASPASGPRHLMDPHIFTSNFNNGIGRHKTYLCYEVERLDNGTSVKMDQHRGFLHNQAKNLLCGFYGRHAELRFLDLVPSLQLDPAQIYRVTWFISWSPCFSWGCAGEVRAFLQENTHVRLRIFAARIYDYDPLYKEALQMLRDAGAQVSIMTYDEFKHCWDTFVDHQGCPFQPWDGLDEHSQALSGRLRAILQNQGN
VLA-4 inh: inhibition in a human VLA-4 binding assay | P13612 | VLA-4 expressing cells, ligand binding flow cytometry | inhibition, % (about 7 µM as worked out from the volumes in the protocol) | hit rate 0.2% among 330,000; in the data active = inhibition above about 50%
Each line names hits and unclear results; the compound was inactive in the other large screens.

Cc1ccc(S(=O)(=O)N2CCN(C(=O)CCC(=O)Nc3ccc(F)cc3F)CC2)cc1	none
CC1CCCCN1C(=O)COc1ccc(S(=O)(=O)N2CCCC2)cc1[N+](=O)[O-] (centres undefined)	none
CCOC(=O)C(NC(C)=O)C(=O)Nc1ccc(C(C)C)cc1 (centres undefined)	NRP1-CendR mod 26
O=C(Nc1ccc(CN2CCCCC2)cc1)Nc1ccccc1Cl	none
O=C(NCC1CCCO1)c1ccccc1 (centres undefined)	none
CCN(CC)C(=O)Cn1cc(S(=O)(=O)CC(=O)NCc2ccc(C)cc2)c2ccccc21	NRP1-CendR mod 22
O=C(c1cccc(Cl)c1)N1CCCC(C(=O)N2CCN(c3ccccc3)CC2)C1 (centres undefined)	none
Cc1ccc(-n2c(-c3nn(C)c(C)c3Cl)n[nH]c2=S)cc1	NRP1-CendR mod 20.3
CCCCN(C(=O)c1ccc(-n2nc(C)cc2C)cc1)c1c(N)n(CCC)c(=O)[nH]c1=O	none (no result: VLA-4 inh)
Cc1ccnc(NS(=O)(=O)c2ccccc2)n1	none
CCC(c1ccccc1)c1noc(CCN(CC)CC)n1 (centres undefined)	none (no result: MIN6 prolif, A3G deaminase, APOBEC3A inh, VLA-4 inh)
CCOc1ccc(NC(=O)c2cccc(NC(C)=O)c2)cc1S(=O)(=O)N1CCCC1	none (no result: VLA-4 inh)
O=C(Nc1ccc(C(=O)N2CCCCC2)cc1)Nc1cccc(Cl)c1	none
CCC(CC)N1CCN(CC2CC=CCC2)CC1 (centres undefined)	NRP1-CendR mod 23
CCOC(=O)c1c(NC(=O)COc2ccccc2C#N)sc2c1CC(C)(C)NC2(C)C	NRP1-CendR mod 22.1
COc1ccc(CC(=O)OCC(=O)c2ccc(OC)c(OC)c2)cc1	NRP1-CendR mod 17
Cc1ccc(S(=O)(=O)N2CCCN(C)c3nc4ccccc4nc32)cc1	none
Cc1noc(NS(=O)(=O)c2ccc(NC(=O)c3ccc(Cl)c(S(=O)(=O)N(C)c4ccccc4)c3)cc2)c1C	none (no result: VLA-4 inh)
C=CCN1C=C2C(=O)C(C)(OC(=O)c3cccs3)C(=O)C=C2C=C1CCCC(=O)OC (centres undefined)	NRP1-CendR mod 28
CCOC(=O)CSc1nnc2c3ccccc3n(C)c2n1	NRP1-CendR mod 26
COc1cc(C(=O)NNC(=O)COc2ccccc2Cl)ccc1OCC(=O)N1CCOCC1	none
CC1CC(C)CN(S(=O)(=O)c2cc3c4c(c2)CCN4C(=O)CC3)C1 (centres undefined)	NRP1-CendR mod 25
O=c1c2[nH]c3ccccc3c2ncn1CCCn1ccnc1	none
CCCc1nnc(NS(=O)(=O)c2ccc(C)cc2)o1	none (no result: MIN6 prolif, A3G deaminase, APOBEC3A inh, VLA-4 inh)
COc1cc(O)c(C(CC(=O)N2CCOCC2)c2ccc(N(C)C)cc2)c(OC)c1 (centres undefined)	NRP1-CendR mod 24 (no result: VLA-4 inh)
CC(=O)Nc1sc(C)c(C)c1C(=O)OCC(=O)N(CC(C)C)C1CCS(=O)(=O)C1 (centres undefined)	NRP1-CendR mod 28
Nc1ccn(CC(=O)NCc2ccc3[nH]ccc3c2)c(=O)n1	NRP1-CendR mod 32.1
C=CCN1C=C2C(=O)C(C)(OC(=O)CC)C(=O)C=C2C=C1CCCC (centres undefined)	none
O=C(O)C1CCN(C(=O)c2ccc(Cl)cc2)CC1	NRP1-CendR mod 25.4
Cc1c(CC(=O)O)c(=O)oc2c(C)c3occ(-c4ccccc4)c3cc12	NRP1-CendR mod 45.2
Cc1sc2nc(SCC(=O)N(CCO)CCO)nc(N)c2c1C	none
CSc1cccc(NC(=O)c2ccco2)c1	NRP1-CendR mod 21
Cc1ccc(C)c(S(=O)(=O)NCc2ccc(C(=O)N3CCN(C)CC3)cc2)c1	none
COc1ccc([C@H]2CC(=O)C=C(c3cc(Cl)ccc3C)C2)cc1	none
CCn1c(C)nnc1SCC(=O)NC1CCCCCC1	NRP1-CendR mod 27
O=C(O)C1OC1(c1ccccc1Cl)c1ccccc1Cl (centres undefined)	NRP1-CendR mod 24 (no result: MIN6 prolif, A3G deaminase, APOBEC3A inh, VLA-4 inh)
Oc1c(CN2CCOCC2)cc(CN2CCOCC2)cc1CN1CCOCC1	NRP1-CendR mod 29 (no result: MIN6 prolif, A3G deaminase, APOBEC3A inh, VLA-4 inh)
Cc1cnc(C(=O)N(c2ccc(N3CCOCC3)cc2)C2C(=O)Nc3ccccc3N=C2c2ccc3c(c2)OCO3)cn1 (centres undefined)	none (no result: MIN6 prolif, A3G deaminase, APOBEC3A inh, VLA-4 inh)
Cc1ccc(C(=O)NCC(=O)OCc2cccc(Br)c2)cc1	none
COC(=O)CCCC1=CC2=C(c3ccccc3)C(=O)C(C)(OC(=O)C3CCCC3)C(=O)C2=CN1CC(C)C (centres undefined)	NRP1-CendR mod 27.7
CC(OC(=O)c1ccco1)C(=O)Nc1nc(-c2ccccc2)cs1 (centres undefined)	NRP1-CendR mod 30
CCC(c1nnnn1C1CCCCC1)N(Cc1ccco1)Cc1cc2ccc(OC)cc2[nH]c1=O (centres undefined)	NRP1-CendR mod 29 (no result: MIN6 prolif, A3G deaminase, APOBEC3A inh, VLA-4 inh)
CNC(=O)NC(=O)CSc1cccc(C(F)(F)F)c1	NRP1-CendR mod 38
NC(=O)COc1ccc(/C=N\NC(=O)c2ccc(-c3ccccc3)cc2)cc1	none
Cc1ccc(C)c(NC(=O)CCC(=O)NN=C2CCCC2)c1	none
CCOC(=O)CN1C(=O)S/C(=C\c2ccc(-c3cccc(C(=O)O)c3C)o2)C1=O	none
CN1CCN(c2nc(-c3ccccc3)ncc2S(C)(=O)=O)CC1	NRP1-CendR mod 17
CCN(CC)C(=O)c1nc[nH]c1C(=O)N1CCN(c2ccccc2)CC1	NRP1-CendR mod 30
Cc1cc(C(=O)N/N=C/c2ccc(C)s2)n[nH]1	NRP1-CendR mod 18
CCOC(=O)C1=C(CSc2nccn2C)NC(=O)NC1c1cc(C)ccc1C (centres undefined)	NRP1-CendR mod 26
Cc1cc2[nH]c(=O)c(=O)[nH]c2cc1S(=O)(=O)NC1CCCCC1C (centres undefined)	none
CC(=O)C(=Cc1ccc(Cl)cc1)C(=O)c1ccccc1	NRP1-CendR mod 22.0 (no result: MIN6 prolif, A3G deaminase, APOBEC3A inh, VLA-4 inh)
O=C1O[C@@H](c2ccc(O)cc2)Cc2cccc(O)c21	NRP1-CendR mod 30
CCC(=O)N1CCCc2cc(S(=O)(=O)CCC(=O)Nc3ccccc3C)ccc21	NRP1-CendR mod 27.9
CC1=C(C)CC(C(=O)N2CCN(C/C=C/c3ccccc3)CC2)C(C(=O)O)C1 (centres undefined)	none
CCN(C1CCS(=O)(=O)C1)S(=O)(=O)c1ccc(Cl)s1 (centres undefined)	none (no result: VLA-4 inh)
Oc1cc(O)c(CN2CCOCC2)cc1CN1CCOCC1	none (no result: MIN6 prolif, A3G deaminase, APOBEC3A inh, VLA-4 inh)
O=C(CN1C2=NCCN2c2ccccc21)N1CCOCC1	none (no result: NRP1-CendR mod)
CCc1ccc(/C=C2/SC(=S)N(CCC(=O)Nc3cccnc3)C2=O)cc1	none
CSc1ncccc1C(=O)OCC(=O)NC1CCCCC1	NRP1-CendR mod 23
CC1CCCCC1NC(=O)CN1C(=O)NC(C)(c2cc(F)ccc2F)C1=O (centres undefined)	none
COCCN(C(=O)CN1CCc2ccccc21)c1c(N)n(Cc2ccccc2)c(=O)[nH]c1=O	none

Bioassay records from PubChem BioAssay.
